Test results published in PubChem BioAssay (NCI).
The panel holds about 83,000 compounds, 20% with a hit somewhere; the sample as a whole holds those more often.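 Note: values are percent growth. 100 is the growth of untreated cells, values between 100 and 0 indicate rising inhibition; between -100 and 0 indicates cell death.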 A number with no mark means an inactive call. Active and inactive are the calls of the source. The calls were made as follows: active = growth percent below 10; inactive = the rest.

The compounds below were run on MDA-MB-468 breast (assay: NCI-60 one-dose screen, 48 h (100 = growth as untreated, 0 = no growth, -100 = all killed)). Settings: 10 µM unless noted.

| Compound | growth |
| --- | --- |
| N=C(N)c1ccc(-c2ccc(-c3ccccc3)s2)s1 | -94.5% (active) |
| N#Cc1c(NC(=O)c2cccc(C(F)(F)F)c2F)sc2c1CCC(=O)C2 | -32% (active) |
| Nc1nc2c(c3cnccc13)C(c1cccc(Cl)c1)Cc1cnccc1-2 (centres undefined) | -15.9% (active) |
| CS(=O)(=O)c1nccc(-c2c(-c3cccc(OCCN4CCOCC4)c3)nc3sccn23)n1 | 37.6% |
| c1ccc2c(-c3nc(-c4c[nH]c5ccncc45)cs3)c[nH]c2c1 | -9.84% (active) |
| CC(C)(C)c1ccc(CC(=O)Nc2sc3c(c2C(N)=O)CCC(=O)C3)cc1 | -13.9% (active) |
| O=c1[nH]nc(-c2ccc(Cl)cc2)cc1Cc1cccc([N+](=O)[O-])c1 | 102% |
| O=C(CCN1CCCCC1)c1ccc(Cl)cc1 | 94.3% |
| COc1cc(-c2nn(C(C)(C)C)cc2-c2ccnc(NCCCNS(=O)(=O)c3ccc(Cl)cc3)n2)ccc1Cl | 63.7% |
| Cc1cc2c(c(C)c1Cl)C(=O)/C(=C/c1ccco1)O2 | -2.58% (active) |
| COc1cc(CCC[P+](c2ccccc2)(c2ccccc2)c2ccccc2)cc2c1OCO2 | -22.7% (active) |
| CN(C)c1ccc(-c2ccc3c(c2)c(-c2ccccc2)nc(=O)n3C)cn1 | 5.69% (active) |
| C[C@H](NC(=O)[C@@H](C)N)[C@H](Oc1ccc2c(cnn2-c2ccc(F)cc2)c1)c1ccc2c(c1)OCCO2 | 37.7% |
| CC12O[C@H](C[C@@H](OC(=O)CCC(=O)O)[C@H]1O)n1c3ccccc3c3c4c(c5c6ccccc6n2c5c31)C(=O)NC4=O | 25.9% |
